Measurements as given in PubChem BioAssay AID1159580 (chemical genetic matrix, 2015).
About 2,000 (36%) of roughly 5,500 compounds were called active. Inconclusive results (about 18%) are left out. Cut-off read from the data, not from the text of the source: active = normalized growth mostly below about 0.91 (no sharp cut-off); inconclusive = no clear call, values can overlap the other calls; inactive = mostly above about 0.92. Some of the results follow.

Experiment: chemical genetic growth profiling, strain panel (AID 1159580);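 note: tested at 20 µM; growth read once vehicle control cultures reached saturation at 30 °C; 1 = growth at the plate median or of vehicle wells; lower values mean less growth of the strain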
Settings: S. cerevisiae deletion strains, growth OD
[1] = locus YAL013W, strain DEP1, stronger effect = lower value
[2] = locus YDR150W, strain NUM1, stronger effect = lower value
[3] = locus YMR263W, strain SAP30, stronger effect = lower value
[4] = locus YNL128W, strain TEP1, stronger effect = lower value
[5] = locus YNL153C, strain GIM3, stronger effect = lower value
[6] = locus YPL241C, strain CIN2, stronger effect = lower value

Measured: normalized growth

Cc1nc2n(c(=O)c1CCN1CCC(c3noc4cc(F)ccc34)CC1)CCCC2
inactive: [1] 0.998 | locus YAL040C, strain CLN3, stronger effect = lower value 1.02 | locus YCL061C, strain MRC1 (second series), stronger effect = lower value 1.01 | [2] 1 | locus YDR363W, strain ESC2, stronger effect = lower value 0.988 | locus YER002W, strain NOP16, stronger effect = lower value 1 | locus YGR229C, strain SMI1, stronger effect = lower value 1 | [3] 1 | locus YMR307W, strain GAS1, stronger effect = lower value 1.02 | [4] 1.03 | [5] 1.01 | locus YNL175C, strain NOP13, stronger effect = lower value 1.01 | locus YNL197C, strain WHI3, stronger effect = lower value 1.01 | locus YNL224C, strain SQS1, stronger effect = lower value 1 | locus YOR083W, strain WHI5 (second series), stronger effect = lower value 1 | [6] 1

Cc1cc(CN2CC(C)OC(C)C2)cc(C)c1O (stereo not drawn)
inactive: [1] 1.01 | locus YBR229C, strain ROT2, stronger effect = lower value 1.01 | locus YDL101C, strain DUN1, stronger effect = lower value 1.09 | [2] 1.08 | locus YEL061C, strain CIN8, stronger effect = lower value 0.997 | locus YGR078C, strain PAC10, stronger effect = lower value 1.02 | locus YHR030C, strain SLT2, stronger effect = lower value 1.03 | locus YHR087W, strain rtc3, stronger effect = lower value 0.976 | locus YJR043C, strain POL32, stronger effect = lower value 1.03 | locus YJR075W, strain HOC1, stronger effect = lower value 1 | locus YKL190W, strain CNB1, stronger effect = lower value 0.974 | locus YLR039C, strain RIC1, stronger effect = lower value 1.05 | locus YLR058C, strain SHM2 (second series), stronger effect = lower value 0.991 | locus YLR085C, strain ARP6, stronger effect = lower value 1.03 | locus YLR262C, strain YPT6, stronger effect = lower value 0.954 | locus YML094W, strain GIM5, stronger effect = lower value 0.996 | locus YMR219W, strain ESC1, stronger effect = lower value 0.997 | [3] 1.05 | [4] 0.988 | [5] 1.04 | locus YNL298W, strain CLA4 (second series), stronger effect = lower value 1.02 | locus YNL322C, strain KRE1, stronger effect = lower value 0.994 | locus YNR030W, strain Alg12, stronger effect = lower value 0.992 | locus YOL006C, strain TOP1, stronger effect = lower value 0.975 | locus YPL055C, strain LGE1, stronger effect = lower value 1.01 | [6] 1.03 | locus YPR135W, strain CTF4, stronger effect = lower value 1.04
